40 compounds from PubChem BioAssay (NCATS) can be followed below.

SMILES strings stand for the structures. Inconclusive results are not listed. The source made the active and inactive calls. Calls come from the whole dose curve; as a rule, active = well fitted curve in the direction sought with a large enough effect; inconclusive = small, poorly fitted or top-dose-only effect, or another doubt; inactive = no such curve, though single readings can be large; an effect the other way counts as inactive or inconclusive.

The target of the first experiment is Aldehyde dehydrogenase, mitochondrial (Homo sapiens) (UniProt P05091). Nature of the experiment: qHTS for Inhibitors of the Aldehyde Dehydrogenase Family (ALDH2) Primary screen (AID 2061308).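 Note: plate controls were vehicle for no effect and reference inhibitor for full effect; nearly all actives have a fitted effect of over 55% in size.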 The settings on record: ALDH2 enzyme inhibition qHTS, 1536-well; series mostly up to 56 µM; activity change, negative = inhibition: at the top concentration.
With `Fc1ccc(-c2ccc(Nc3nc(-c4ccncc4)nc4ccccc34)cc2F)cc1`, the “activity change, negative = inhibition” value was -7.62% (inactive). Still for that read-out and setting: for `O=C(Cc1ccc(Cl)c(Cl)c1)Nc1ccc([S+](=O)([O-])Nc2ncn[nH]2)cc1` the value was -7.77% (inactive); for `Cc1ccc(OCCn2c(CCNC(=O)CCN3CCCCC3)nc3ccccc32)cc1`, 8.83% (inactive). As for `Cc1ccnc(NC(=S)N2CC3CN(c4cccc(C(F)(F)F)c4)CC3C2)c1` (configuration not stated), the “activity change, negative = inhibition” value is -25.2% (inactive). Take `COC(=O)c1sc2c(c1-c1nc3ccccc3s1)CCNC2`: the “activity change, negative = inhibition” value was 5.55% (inactive). Still for that read-out and setting: for `Cc1ccc(N2C(=O)c3ccccc3C2=O)c(C)c1` the value was 1.77% (inactive); for `Cc1cc2c(s1)c1cnn(Cc3ccccc3Cl)c(=O)c1n2C`, -1.07% (inactive); for `CNc1oc(-c2cccs2)nc1C#N`, 2.53% (inactive).

In the case of `O=C1CCCC2=C1C(c1ncccc1Br)N=C(Nc1nc3ccccc3o1)N2` (configuration not stated), the “activity change, negative = inhibition” value is -2.8% (inactive).

With `C[S+](=O)([O-])c1ccc(C(=O)OCC(=O)N2CCNC(=O)C2)cc1[N+](=O)[O-]`, the “activity change, negative = inhibition” value was -9.06% (inactive). Same read-out and setting: the result for `c1nc(NCCCN2CCCCC2)c2cc(-c3ccc4c(c3)OCO4)ccc2n1` reads 0.768% (inactive); that for `Cc1ccc(CNc2ccc(N3CCN(C(=O)OC(C)(C)C)CC3=O)cc2)cc1`, -0.614% (inactive). With `C[C@@H]1CC[C@]2(C(=O)O)CC[C@]3(C(=O)O)C(=CCC4[C@@]5(C)CC[C@H](O[C@@H]6O[C@@H](C)[C@H](O[C@@H]7O[C@H](CO)[C@@H](O)[C@H](O)[C@H]7O)[C@@H](O)[C@H]6O)C(C)(C)C5CC[C@]43C)C2[C@H]1C` (some centres not stated), the “activity change, negative = inhibition” value was 18% [at 16.9 µM] (inactive).

Turning to `COc1cc(-c2ccc3ncnc(NCc4ccc(C)o4)c3c2)cc(OC)c1OC`, the “activity change, negative = inhibition” value was -8.53% (inactive). Turning to `O=C1CCCC2=C1C(c1c(Cl)cccc1Cl)N=C(Nc1nc3ccccc3o1)N2` (configuration not stated), the “activity change, negative = inhibition” value was -4.96% (inactive). Take `O=C(Nc1nc(-c2ccccc2)cs1)c1ccccc1[N+](=O)[O-]`: the “activity change, negative = inhibition” value is -8.74% (inactive).

Consider `O=C(OCC#CCSc1nnc(-c2ccccc2F)o1)c1ccc(F)cc1`, for which the “activity change, negative = inhibition” value is 3.47% (inactive). Still for that read-out and setting: for `O=C(Nc1ccc(S(=O)(=O)Nc2nccs2)cc1)C1CCC2(CCC2)CC1` the value was 9.76% (inactive). With `S=C(NCCCN(Cc1ccc(Cl)c(Cl)c1)c1ccc(Br)cn1)NCCc1cnc[nH]1`, the “activity change, negative = inhibition” value is 10.1% (inactive).

Take `Cc1ccc(-c2nnc(N3CCC(C(N)=O)CC3)s2)cc1`: the “activity change, negative = inhibition” value is -27.1% (inactive). Still for that read-out and setting: for `O=C(OCC#CCSc1nnc(-c2ccc3ccccc3c2)o1)c1ccc(OC(F)(F)F)cc1` the value was -2.48% (inactive); for `COc1cc(O)c(C(CC(=O)N2CCC(C)CC2)c2ccc(C)cc2)c(OC)c1` (configuration not stated), 2.18% (inactive).

The next experiment deals with Retinaldehyde dehydrogenase 3 (Homo sapiens) (UniProt P47895). As to the kind of experiment: qHTS for Inhibitors of the Aldehyde Dehydrogenase Family (ALDH1A3) Primary screen (AID 2061315).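 Note: plate controls were DMSO vehicle for no effect and reference inhibitor for full effect.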 The settings on record: ALDH inhibition qHTS; series mostly up to 56 µM; activity change, negative = inhibition: at the top concentration.
For `Cc1ccc(S(=O)(=O)Nc2cnccc2C(=O)Nc2nc(-c3ccccc3Cl)cs2)cc1`, the “activity change, negative = inhibition” value is 2.92% (inactive). For the compound `COCc1nn2c(=O)cc(N3CCNCC3)nc2s1`, the “activity change, negative = inhibition” value was 17.2% (inactive). The same measure, in the same setting: for `CCCn1c(C)nc2c(N3CCOCC3)nc(C)nc21` the value was -5.59% (inactive). On to `O=C(Nc1ccc(Cl)c(Cl)c1)Nc1nnc(-c2ccncc2)s1`, for which the Potency entry was “inactive”. As to `Cc1ccc(S(=O)(=O)Nc2ccccc2C(=O)Nc2nc(-c3ccccc3)c(C)s2)cc1`, the “activity change, negative = inhibition” value is 6.1% (inactive). For `O=[S+]([O-])(Nc1nccs1)c1ccc(NCc2cc(Cl)cc(Br)c2O)cc1`, the “activity change, negative = inhibition” value was 8% (inactive). Take `Cc1cc(-c2nnc3n2CCC3)c(C)n1-c1ccccc1`: the “activity change, negative = inhibition” value was -3.77% (inactive). The same measure, in the same setting: the result for `CCOc1ccc(CCNC(=O)c2csc(Br)n2)cc1OCC` reads -0.665% (inactive). On the same count and under the same terms, the result for `COc1cc(F)c(S(=O)(=O)N2CCN(S(=O)(=O)c3ccc4c(c3)OCCO4)CC2)c(F)c1` reads 19.2% (inactive); that for `CC1=C(C(=O)Nc2ccccc2)C(c2ccccc2Cl)N=C(Nc2nc3ccccc3o2)N1` (configuration not stated), 11% (inactive); that for `O=S(=O)(c1ccccc1)N1CCN(c2nccc(-c3cccs3)n2)CC1`, 6.72% (inactive). On to `CC(C)c1ccccc1-c1ncc(F)c(NCc2ccc(-c3cccnc3)s2)n1`, for which the “activity change, negative = inhibition” value was 11.8% (inactive). `Cc1cc(C)nc(NC(=S)N2CCN(c3nc4ccccc4s3)CC2)c1`: the “activity change, negative = inhibition” value was 9.35% (inactive). As to `O=C(Nc1sc2c(c1-c1nc3ccccc3s1)CCNC2)C(F)F`, the “activity change, negative = inhibition” value was 8.91% (inactive).

In the case of `Cc1cccc(-c2ccc3ncnc(NCc4cccnc4)c3c2)c1`, the “activity change, negative = inhibition” value was -4.1% (inactive). The same measure, in the same setting: the result for `Cc1ccc(C)c(SC2CS(=O)(=O)c3ccccc32)c1` (configuration not stated) reads -11% (inactive); that for `CCOc1ccc(CCNC(=O)c2cc3sccc3n2Cc2ccccc2)c(F)c1OCC`, -5.65% (inactive). Same read-out and setting: for `Cc1nc(NC2CCCCC2)c2nc(-c3ccccc3)n(CCCN(C)C)c2n1` the value was 31.4% (inactive); for `Fc1ccc(-c2ccc(Nc3nc(-c4ccncc4)nc4ccccc34)cc2F)cc1`, -9.05% (inactive). `O=C(Cc1ccc(Cl)c(Cl)c1)Nc1ccc([S+](=O)([O-])Nc2ncn[nH]2)cc1`: the “activity change, negative = inhibition” value was -1.69% (inactive). The same measure, in the same setting: for `Cc1ccc(OCCn2c(CCNC(=O)CCN3CCCCC3)nc3ccccc32)cc1` the value was 1.72% (inactive); for `Cc1ccnc(NC(=S)N2CC3CN(c4cccc(C(F)(F)F)c4)CC3C2)c1` (configuration not stated), -14.8% (inactive).

Take `COC(=O)c1sc2c(c1-c1nc3ccccc3s1)CCNC2`: the “activity change, negative = inhibition” value was -4.9% (inactive).

Consider `Cc1ccc(N2C(=O)c3ccccc3C2=O)c(C)c1`, for which the “activity change, negative = inhibition” value is -1.86% (inactive). Still for that read-out and setting: the result for `Cc1cc2c(s1)c1cnn(Cc3ccccc3Cl)c(=O)c1n2C` reads -13% (inactive); that for `CNc1oc(-c2cccs2)nc1C#N`, -2.18% (inactive).

Regarding `O=C1CCCC2=C1C(c1ncccc1Br)N=C(Nc1nc3ccccc3o1)N2` (configuration not stated), the “activity change, negative = inhibition” value is 2.33% (inactive). `C[S+](=O)([O-])c1ccc(C(=O)OCC(=O)N2CCNC(=O)C2)cc1[N+](=O)[O-]`: the “activity change, negative = inhibition” value was -6.74% (inactive).

On to `c1nc(NCCCN2CCCCC2)c2cc(-c3ccc4c(c3)OCO4)ccc2n1`, for which the “activity change, negative = inhibition” value was -13.4% (inactive). The same measure, in the same setting: for `Cc1ccc(CNc2ccc(N3CCN(C(=O)OC(C)(C)C)CC3=O)cc2)cc1` the value was 3.01% (inactive). On to `C[C@@H]1CC[C@]2(C(=O)O)CC[C@]3(C(=O)O)C(=CCC4[C@@]5(C)CC[C@H](O[C@@H]6O[C@@H](C)[C@H](O[C@@H]7O[C@H](CO)[C@@H](O)[C@H](O)[C@H]7O)[C@@H](O)[C@H]6O)C(C)(C)C5CC[C@]43C)C2[C@H]1C` (some centres not stated), for which the “activity change, negative = inhibition” value is 13.6% [at 16.9 µM] (inactive).

Turning to `COc1cc(-c2ccc3ncnc(NCc4ccc(C)o4)c3c2)cc(OC)c1OC`, the “activity change, negative = inhibition” value was 1.5% (inactive). As for `O=C1CCCC2=C1C(c1c(Cl)cccc1Cl)N=C(Nc1nc3ccccc3o1)N2` (configuration not stated), the “activity change, negative = inhibition” value is 14.2% (inactive). Same read-out and setting: for `O=C(Nc1nc(-c2ccccc2)cs1)c1ccccc1[N+](=O)[O-]` the value was 4.75% (inactive); for `O=C(OCC#CCSc1nnc(-c2ccccc2F)o1)c1ccc(F)cc1`, -0.68% (inactive); for `O=C(Nc1ccc(S(=O)(=O)Nc2nccs2)cc1)C1CCC2(CCC2)CC1`, 14.5% (inactive). In the case of `S=C(NCCCN(Cc1ccc(Cl)c(Cl)c1)c1ccc(Br)cn1)NCCc1cnc[nH]1`, the “activity change, negative = inhibition” value was 19.6% (inactive). Still for that read-out and setting: for `Cc1ccc(-c2nnc(N3CCC(C(N)=O)CC3)s2)cc1` the value was 10.6% (inactive); for `O=C(OCC#CCSc1nnc(-c2ccc3ccccc3c2)o1)c1ccc(OC(F)(F)F)cc1`, -4.19% (inactive); for `COc1cc(O)c(C(CC(=O)N2CCC(C)CC2)c2ccc(C)cc2)c(OC)c1` (configuration not stated), -4.32% (inactive).
